Each structure is given as a SMILES string. The campaign covered roughly 13,000 compounds. About 3,200 (25%) showed an effect of 50% or more. The list shows a part of the results.

This test relates to P. falciparum stage V gametocytes. The arrangement: BacTiter-Glo ATP luminescence viability of purified stage V gametocytes in 384-well plates, per cent inhibition versus DMSO. The conditions noted are these: 48 h, 5 µM; inhibitor.
`Cc1cccc2nc(-c3ccc(-c4cccc(NC(=O)Nc5ccc(Cl)c(Cl)c5)c4)s3)[nH]c12` [TCMDC-133272]: the “% Inhibition” value is recorded as -3.418%.
Next, `COC(=O)CN(C(=O)/C=C/c1ccc(Cl)c(Cl)c1)C1CCC(CN2CCC(c3c[nH]c4ccccc34)CC2)CC1` (stereo not shown) [TCMDC-140320]: 0.7085%; `Cc1noc(-c2ccc3c(c2)CCN(CCC2CCC(NC(=O)/C=C/c4cccc(Cl)c4)CC2)CC3)n1` (stereo not drawn) [TCMDC-139877]: -87.8%; `O=C(Nc1cccc(-c2ccc(NCCCN3CCCC3)nc2)c1)c1ccccc1` [TCMDC-134145]: 39.43%.
With `Cc1cccc2nc(-c3ccc(-c4cccc(CNCc5ccc(CN)cc5)c4)s3)[nH]c12.O=C(O)C(F)(F)F` [TCMDC-132812] the figure was 115.3%; with `CC1CN(CCCn2c3ccccc3c3ccc(C(=O)CCCN(C)C)cc32)CC(C)N1` (stereo not drawn) [TCMDC-137742], 88.42%; with `COc1ccccc1CNCC(O)c1cc(C(F)(F)F)ccc1C(F)(F)F` (stereo not drawn) [TCMDC-140376], 33.11%.
With `CCc1cn2c3c(cc(C(=O)N[C@@H](Cc4cccc(Cl)c4)[C@H](O)CNC4CCOCC4)cc13)N(C)S(=O)(=O)CC2` [TCMDC-135650] the figure was 67.17%; with `CCOc1ccc2ccccc2c1CNCCCCCCNCc1c(OCC)ccc2ccccc12` [TCMDC-137791], 117.2%; with `CCOc1ccccc1CON1C(N)=NC(N)=NC1(C)C` [TCMDC-131583], 17.24%.
On to `COc1ccc2nccc([C@@H](O)CN3CCC(NCc4ccc5nsnc5c4)CC3)c2c1` [TCMDC-140928], for which the “% Inhibition” value was determined as 4.203%.
With `Cc1cccc2nc(-c3ccc(-c4cccc(NC(=O)Nc5ccsc5)c4)s3)[nH]c12` [TCMDC-133208] the figure was 8.037%; with `Cc1[nH]c(C)c(-c2ccc(Oc3ccc(Cl)cc3)c(Cl)c2)c(=O)c1Br` [TCMDC-137409], 21.95%.
On to `CCC(CCON1C(N)=NC(N)=NC1(C)C)c1ccc(Cl)cc1` (stereo not shown) [TCMDC-131710], for which the “% Inhibition” value is recorded as 30.1%.
With `O=C(Nc1ccc2c(c1)CCN2C1CCN(Cc2ccc(C(F)(F)F)cc2F)C1)c1ccco1` (stereo not drawn) [TCMDC-135070] the figure was -51.15%; with `NC1CCN(Cc2ccc(-c3ccc(-c4nc5ccccc5[nH]4)s3)cc2)C1` (stereo not drawn) [TCMDC-133847], 76.03%; with `Cc1nc2ccc(F)cc2n1C1CCN(C(=O)Cc2ccc(F)c(F)c2)CC1` [TCMDC-124794], 73.02%.
Next, `Cc1ccc2nc(-c3ccccc3Nc3ccnc4cc(-c5nccs5)ccc34)[nH]c2c1` [TCMDC-138345]: 108.2%.
Next, `COc1ccc(-c2ccc(NC(=O)c3cccc(C#N)c3)cc2)cc1CN1CCCN(C)CC1` [TCMDC-132531]: 38.42%; `CN1CCN(c2ccc(-c3cc(-c4ccncc4)c(-c4ccc(Cl)c(O)c4)o3)cc2)CC1` [TCMDC-141308]: 9.946%.
`COc1ccccc1CCN1CCC(CN(C)Cc2ccc(O)c(Cl)c2)CC1` [TCMDC-124611]: the “% Inhibition” value is 14.29%.
Consider `O=C(Cc1cccs1)NC(CCCN1CCC(Oc2cccc(Cl)c2)CC1)c1ccc(Cl)c(Cl)c1` (stereo not shown) [TCMDC-141902], for which the “% Inhibition” value was -47.46%.
On to `Cc1ccc(NC(=O)c2ccc(CN3CCCN(CC4CCCCC4)CC3)cc2)cc1C` [TCMDC-136425], for which the “% Inhibition” value came to -18.57%.
With `Cc1noc(C)c1CN1Cc2ccccc2OC2(CCN(Cc3c[nH]c4cnccc34)CC2)C1` [TCMDC-133381] the figure was 19.56%; with `COc1cc(C(=O)Nc2cccc(-c3nc4ccccc4[nH]3)c2)ccc1OC(C)=O` [TCMDC-123603], -70.82%.
With `COc1cccc(NC(=O)N2CCOC(CCN3CCC4(CCc5ccccc54)CC3)(c3ccc(Cl)c(Cl)c3)C2)c1` (stereo not shown) [TCMDC-135330] the figure was -52.33%.
With `Cc1csc(-c2nonc2NC(=O)COc2ccccc2C(C)C)n1` [TCMDC-125014] the figure was -9.384%; with `CCN(CC)CCNc1ccnc2c3ccccc3n(C)c12` [TCMDC-131844], 2.979%.
For the compound `CC(C)c1ccc(-c2nc3ncc(Cl)cc3[nH]2)cc1` [TCMDC-125093], the “% Inhibition” value was 64.2%.
Consider `FC(F)(F)c1ccc(CSc2ccc3nnc(-c4ccccn4)n3n2)cc1` [TCMDC-125344], for which the “% Inhibition” value was 51.34%.
With `C(=NNc1ccnc2ccccc12)c1ccncc1` [TCMDC-142016] the figure was -6.172%.
Next, `NC(=O)C1CCN(Cc2ccc(-c3ccc(-c4nc5cc(C(F)(F)F)ccc5[nH]4)s3)cc2)CC1.O=C(O)C(F)(F)F` [TCMDC-132687]: -37.37%; `O=C(NCc1ccc(Cl)cc1)c1ccc(CN2CCCN(CC3CCCCC3)CC2)cc1` [TCMDC-136441]: -2.203%.
With `C=CCOc1cc(Cc2cnc(N)nc2N)cc(OC)c1OC` [TCMDC-138042] the figure was -3.964%; with `CC(C)c1ccc(OCC(O)CN(CCN2CCOCC2)C(=O)Nc2ccc(Br)cc2)cc1` (stereo not shown) [TCMDC-141492], -0.3608%; with `Cc1ccc(C(NC(=O)C2CCCCC2)c2ccc3cccnc3c2O)cc1` (stereo not shown) [TCMDC-123654], 50.75%.
As for `COc1ccc2nccc([C@@H](O)CN3CCC(NCc4nc5cc(F)c(F)cc5[nH]4)CC3)c2c1` [TCMDC-140665], the “% Inhibition” value was 66.97%.
Next, `Clc1ccc2c(NCCNc3ccnc4cc(Cl)ccc34)ccnc2c1` [TCMDC-137882]: 57.8%; `O=C(C=Cc1ccc(Br)cc1)N1CCC(CCN2CCC(c3c[nH]c4ccccc34)CC2)CC1` [TCMDC-139939]: 87.97%.
Next, `Cn1nc(-c2ccc(NC(=O)Nc3cc(C(F)(F)F)cc(C(F)(F)F)c3)c(F)c2)c2cnc(NCCN3CCOCC3)nc21` [TCMDC-141560]: 5.577%; `O=C(NC1CCN(c2ncc(C(F)(F)F)cc2Cl)CC1)c1cccs1` [TCMDC-133802]: 15.64%; `Cc1ccc(C(C)C)c(Oc2cnc(NC(CO)c3ccccc3)nc2N)c1` (stereo not shown) [TCMDC-135558]: 13.9%.
With `O=C(Nc1nc2cc(S(=O)(=O)NCc3ccc(Cl)c(Cl)c3)ccc2n1CCCn1ccnc1)c1ccc(Cl)cc1` [TCMDC-141625] the figure was -7.697%.

(Values after PMC4552634, “A New Set of Chemical Starting Points with Plasmodium falciparum Transmission-Blocking Potential for Antimalarial Drug Discovery” (PLoS ONE, 2015).)
